# Results taken from PubChem BioAssay (EPA / NIEHS).
# Inconclusive results are not listed. The source made the active and inactive calls. Rule for the calls: active = hit-call score of the fitted dose curve at least 0.9, where 1 is the maximum; inconclusive = response in the unintended direction; inactive = score below 0.9.
# Molecular target: human Acetylcholinesterase (AChE), ACHE (gene 43) (UniProt P22303)
# Assay: NVS_ENZ_hAChE: NovaScreen (NVS) Enzymatic Assay for human Acetylcholinesterase (AChE) (AID 2283129)
# In short: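 Actives from a duplicate single-point screen (25 uM) were followed up in concentration series. Enzyme activity read by absorbance (colorimetric) 0.33 hour after dosing, cell-free, normalized to DMSO, with loss of signal scored.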
# human Acetylcholinesterase (AChE), ACHE (gene 43), sequence (P22303 whole entry, looked up): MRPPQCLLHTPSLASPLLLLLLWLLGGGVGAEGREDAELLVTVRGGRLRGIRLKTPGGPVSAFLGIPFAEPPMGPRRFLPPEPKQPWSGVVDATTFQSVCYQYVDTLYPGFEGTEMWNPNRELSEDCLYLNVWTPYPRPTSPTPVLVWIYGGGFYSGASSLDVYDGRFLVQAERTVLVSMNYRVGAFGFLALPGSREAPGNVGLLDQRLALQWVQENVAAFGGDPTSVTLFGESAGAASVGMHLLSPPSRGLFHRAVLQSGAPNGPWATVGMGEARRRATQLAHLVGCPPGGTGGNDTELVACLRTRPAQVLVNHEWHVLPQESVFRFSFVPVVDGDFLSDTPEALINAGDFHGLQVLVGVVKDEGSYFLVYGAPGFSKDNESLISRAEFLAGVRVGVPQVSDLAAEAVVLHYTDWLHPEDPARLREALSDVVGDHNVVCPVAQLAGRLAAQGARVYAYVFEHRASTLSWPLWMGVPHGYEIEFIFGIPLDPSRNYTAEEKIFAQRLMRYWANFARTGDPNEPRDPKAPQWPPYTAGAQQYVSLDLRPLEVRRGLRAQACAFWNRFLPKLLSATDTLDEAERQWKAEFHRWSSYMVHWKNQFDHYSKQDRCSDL
SMILES,outcome,AC50
CCCCC(CC)COC(=O)c1ccc(C(=O)OCC(CC)CCCC)c(C(=O)OCC(CC)CCCC)c1 (stereo unspecified),inactive,–
CNC(=O)Oc1cccc2c1OC(C)(C)C2,–,0.497 µM (active)
CCCCCCCCOC(=O)c1ccc(C(=O)OCCCCCCCC)c(C(=O)OCCCCCCCC)c1,inactive,–
Cc1ccc(N=C=O)cc1N=C=O,–,8.65 µM (active)
CCCCCOC(=O)c1ccccc1C(=O)OCCCCC,inactive,–
CCC[CH2][Sn]([Cl])([CH2]CCC)[CH2]CCC,inactive,–

# Molecular target: human AMP-activated Protein Kinase, alpha 1 (AMPKa1), PRKAA1 (gene 5562) (UniProt Q13131)
# Sequence (Q13131 whole entry, looked up): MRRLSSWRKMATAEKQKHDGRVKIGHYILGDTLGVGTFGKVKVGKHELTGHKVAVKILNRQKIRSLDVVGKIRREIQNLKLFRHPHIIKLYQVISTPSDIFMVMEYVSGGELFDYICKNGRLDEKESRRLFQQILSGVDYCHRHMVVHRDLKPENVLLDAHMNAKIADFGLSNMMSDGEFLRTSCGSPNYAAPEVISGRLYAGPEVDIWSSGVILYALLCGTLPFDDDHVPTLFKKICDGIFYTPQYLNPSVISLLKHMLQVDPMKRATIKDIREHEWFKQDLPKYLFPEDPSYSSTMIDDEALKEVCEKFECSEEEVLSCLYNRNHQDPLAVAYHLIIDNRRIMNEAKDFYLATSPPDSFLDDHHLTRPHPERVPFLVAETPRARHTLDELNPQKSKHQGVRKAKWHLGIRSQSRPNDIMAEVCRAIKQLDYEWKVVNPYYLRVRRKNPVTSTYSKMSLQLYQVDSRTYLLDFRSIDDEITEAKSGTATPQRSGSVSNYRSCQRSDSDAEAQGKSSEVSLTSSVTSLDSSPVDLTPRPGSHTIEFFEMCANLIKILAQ
# Assay: NVS_ENZ_hAMPKa1: NovaScreen (NVS) Enzymatic Assay for human AMP-activated Protein Kinase, alpha 1 (AMPKa1) (AID 2283130)
# In short: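 Compounds were screened in duplicate at 25 uM, and those reaching ~30% inhibition were titrated up to 50 uM. The enzyme was recombinant human AMPKα1, and kinase turnover was read by fluorescence/mobility shift 1 h post-dosing as loss of signal versus DMSO.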
row,SMILES,outcome
1,CCCCC(CC)COC(=O)c1ccc(C(=O)OCC(CC)CCCC)c(C(=O)OCC(CC)CCCC)c1 (stereo unspecified),inactive
2,CCNS(=O)(=O)C(F)(F)C(F)(F)C(F)(F)C(F)(F)C(F)(F)C(F)(F)C(F)(F)C(F)(F)F,inactive
3,CCN(CC)N=O,inactive
4,O=C(Oc1ccc(Br)cc1)N1CCN2CCC1CC2,inactive
5,Oc1ccccc1Cl,inactive
